{"source": "PubChem BioAssay (NCATS)", "note": "Records with an inconclusive call do not appear. Unmarked numbers belong to inactive results. Calls follow the shape of the dose curve; as a rule, active = well fitted cell-killing curve with a large enough effect; inconclusive = small, poorly fitted or top-dose-only effect, or effect the other way; inactive = flat fitted curve, though single readings scatter. % is scaled to controls: 0 for no effect and ±100 for the full control effect."}
{"tested_on": "HeLa", "assay": "Primary qHTS to identify gynecologic anti-cancer compounds using libraries of approved drugs and bioactive compounds (AID 1345084); also: nearly all actives have a fitted effect of over 55% in size", "details": "Gynecologic cancer cell panel viability, ATPlite luminescence, 48 h; series mostly up to 57.5 µM; activity change, negative = cytotoxicity: at the top concentration", "method_in_brief": "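In this quantitative HTS, cell killing is estimated from loss of ATP-dependent luciferase light. Cells see five compound concentrations over a 48 h exposure.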"}
{"smiles": "COC(=O)c1ccc(OC(CO)C(O)c2ccc(O)c(OC)c2)c(OC)c1", "note": "(stereo unspecified)", "activity change, negative = cytotoxicity": "-6.91% [at 38.5 µM]"}
{"smiles": "COc1ccc2nc(S(=O)(=O)Cc3ncc(C)c(OC)c3C)[nH]c2c1", "activity change, negative = cytotoxicity": "-1.18%"}
{"smiles": "CC(=O)c1cc2c(cc1O)OC(C)(C)C=C2", "activity change, negative = cytotoxicity": "-4.05%"}
{"smiles": "COc1ccc([C@@]2(O)c3c(ccc(CC=C(C)C)c3O)NC(=O)[C@@H]2OC)cc1", "activity change, negative = cytotoxicity": "6.91% [at 38.5 µM]"}
{"smiles": "COC(=O)C1=CO[C@@H](O[C@@H]2O[C@H](CO)[C@@H](O)[C@H](O)[C@H]2O)[C@H]2[C@@H]1C=C[C@@]21C=C([C@H](C)O)C(=O)O1", "activity change, negative = cytotoxicity": "-3.52% [at 25.3 µM]"}
{"smiles": "c1ccc(N2CCN(CCc3nn[nH]n3)CC2)cc1", "activity change, negative = cytotoxicity": "0.798%"}
{"smiles": "Cc1cc2c(c(=O)[nH]1)OC(C(O)CC(C)C)O2", "note": "(stereo unspecified)", "activity change, negative = cytotoxicity": "-12.2%"}
{"smiles": "CC(=O)c1ccc2c(c1)C(O)C(C(C)(C)O)O2", "note": "(stereo unspecified)", "activity change, negative = cytotoxicity": "22.7%"}
{"smiles": "CC1(C)CC[C@]2(C(=O)O[C@@H]3O[C@H](CO[C@@H]4O[C@H](CO)[C@@H](O)[C@H](O)[C@H]4O[C@@H]4O[C@H](CO)[C@@H](O)[C@H](O)[C@H]4O)[C@@H](O)[C@H](O[C@@H]4O[C@H](CO)[C@@H](O)[C@H](O)[C@H]4O)[C@H]3O)CC[C@]3(C)C(=CCC4[C@@]5(C)CC[C@@H](O)[C@@](C)(C(=O)O[C@@H]6O[C@H](CO)[C@@H](O)[C@H](O)[C@H]6O)C5CC[C@]43C)[C@@H]2C1", "note": "(stereo partly specified)", "activity change, negative = cytotoxicity": "5.19% [at 6.55 µM]"}
{"smiles": "CC1=C(C)C(=O)OC(C(C)C2CCC3C4CC=C5CC(OC6OC(COC7OC(CO)C(O)C(O)C7O)C(O)C(O)C6O)CC(O)C5(C)C4CCC23C)C1", "note": "(stereo unspecified)", "activity change, negative = cytotoxicity": "0% [at 25.3 µM]"}
{"smiles": "CC(C)=CCC[C@](C)(O)[C@H]1CC[C@]2(C)[C@@H]1[C@H](O)CC1[C@@]3(C)CC[C@H](O)C(C)(C)C3[C@@H](O[C@@H]3O[C@H](CO)[C@@H](O)[C@H](O)[C@H]3O[C@@H]3OC[C@@H](O)[C@H](O)[C@H]3O)C[C@]12C", "note": "(stereo partly specified)", "activity change, negative = cytotoxicity": "3.2% [at 25.3 µM]"}
{"smiles": "C[C@@H]1CC[C@@]2(OC1)O[C@H]1C[C@H]3[C@@H]4CC=C5C[C@@H](O)CC[C@]5(C)[C@H]4CC[C@]3(C)[C@H]1[C@@H]2C", "activity change, negative = cytotoxicity": "3.42% [at 25.3 µM]"}
{"smiles": "CC(C)[C@@H](CS(=O)(=O)C(C)C)N1C(=O)[C@@](C)(CC(=O)O)C[C@H](c2cccc(Cl)c2)[C@H]1c1ccc(Cl)cc1", "activity change, negative = cytotoxicity": "-13.6%"}
{"smiles": "CC(C)=CCC[C@](C)(O[C@@H]1O[C@H](CO)[C@@H](O)[C@H](O)[C@H]1O)[C@H]1CC[C@]2(C)[C@@H]1[C@H](O)CC1[C@@]3(C)CC[C@H](O)C(C)(C)C3[C@@H](O[C@@H]3O[C@H](CO)[C@@H](O)[C@H](O)[C@H]3O)C[C@]12C", "note": "(stereo partly specified)", "activity change, negative = cytotoxicity": "-6.49% [at 25.3 µM]"}
{"smiles": "C/C=C(/COC(=O)/C(C)=C/C)C(=O)OC(CC)c1ccc(OC)c(OC)c1", "note": "(stereo unspecified)", "activity change, negative = cytotoxicity": "3.3% [at 38.5 µM]"}
{"smiles": "COc1ccc2cc(C(C)C(=O)Oc3ccc(C(N)=S)cc3)ccc2c1", "note": "(stereo unspecified)", "activity change, negative = cytotoxicity": "17.3%"}
{"smiles": "C/C=C1\\[C@H](O[C@@H]2O[C@H](CO)[C@@H](O)[C@H](O)[C@H]2O)OC=C(C(=O)OC)[C@H]1CC(=O)O", "activity change, negative = cytotoxicity": "19.2% [at 25.3 µM]"}
{"smiles": "C[C@@H]1O[C@@H](O[C@H]2[C@H](OC(=O)[C@]34CCC(C)(C)C[C@H]3C3=CCC5[C@@]6(C)C[C@H](O)[C@H](O[C@@H]7O[C@H](CO)[C@@H](O[C@H]8OC[C@](O)(CO)[C@H]8O)[C@H](O)[C@H]7O)[C@@](C)(CO)C6[C@H](O)C[C@@]5(C)[C@]3(C)C[C@H]4O)OC[C@H](O)[C@@H]2O)[C@H](O)[C@H](O)[C@H]1O[C@@H]1OC[C@@H](O)[C@H](O[C@@H]2OC[C@](O)(CO)[C@H]2O)[C@H]1O", "note": "(stereo partly specified)", "activity change, negative = cytotoxicity": "-3.15% [at 6.55 µM]"}
{"smiles": "CC(C)C(=O)OC[C@H]1O[C@H](O[C@H]2O[C@H](CO)[C@@H](O)[C@H](O)[C@H]2O)[C@H](O)[C@@H](O)[C@@H]1O", "activity change, negative = cytotoxicity": "5.75% [at 25.3 µM]"}
{"smiles": "O=C(COc1cccc2c(=O)[nH]ccc12)c1ccccc1", "activity change, negative = cytotoxicity": "-3.49%"}
{"smiles": "CC(=O)N1CCN(Cc2ccc([C@H](C)Nc3nccc(N4C(=O)OC[C@@H]4C(C)C)n3)cc2)CC1", "activity change, negative = cytotoxicity": "3.91%"}
{"smiles": "CCC(Nc1ncnc2nc[nH]c12)c1nc2cccc(F)c2c(=O)n1-c1ccccc1", "note": "(stereo unspecified)", "activity change, negative = cytotoxicity": "-6.03%"}
{"smiles": "CC(C(O)/C=C/C(C)(C)O)C1CCC2(C)C3C(=O)C=C4C(CCC(O)C4(C)C)C3(C)CCC12C", "note": "(stereo unspecified)", "activity change, negative = cytotoxicity": "13.3% [at 25.3 µM]"}
{"smiles": "c1ccc(-c2ncc(CN3CCN(c4ncccn4)CC3)[nH]2)cc1", "activity change, negative = cytotoxicity": "-0.888%"}
{"smiles": "CC[C@@H](O)C[C@@H]1C(C)=C[C@@H]2CCCC[C@@H]2[C@@]1(C)C(=O)O", "activity change, negative = cytotoxicity": "3.51%"}
{"smiles": "O=C(/C=C/c1ccc(O)cc1)OC1[C@H](O)CC(O)(C(=O)O)C[C@H]1O", "note": "(stereo partly specified)", "activity change, negative = cytotoxicity": "14.5% [at 38.5 µM]"}
